The source of these data is PubChem BioAssay AID602438 (Sanford-Burnham Center for Chemical Genomics, 2012).

Values joined by “and” are separate entries in the source; they are usually repeats but may differ in a detail not shown here. Equal values may be shown once. Among all 360,000 compounds or so, about 3,100 (0.86%) were called active. Many of the other results were omitted from the sample, so actives are more common in it than they were. Unmarked numbers belong to inactive results.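 How the source made its calls: active means inhibition or corrected inhibition above about 18%, plus a signal ratio from 0.5 to 1.5 (limit read from the data, passing the limit was not always enough); inactive means the rest.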

For this test, the target named is Neuropilin-1 (Homo sapiens) (UniProt O14786). In words: modulators of CendR peptide binding to NRP-1, primary screen, biochemical, fluorescence polarization, uHTS (AID 602438). Particulars: FAM-RPARPAR peptide binding to NRP-1, fluorescence polarization; at 25 µM; hits give high values. In general terms: Fluorescence polarisation rises when a labelled molecule tumbles more slowly, as on binding a larger partner.
Neuropilin-1 (Homo sapiens), sequence (O14786 whole entry, looked up): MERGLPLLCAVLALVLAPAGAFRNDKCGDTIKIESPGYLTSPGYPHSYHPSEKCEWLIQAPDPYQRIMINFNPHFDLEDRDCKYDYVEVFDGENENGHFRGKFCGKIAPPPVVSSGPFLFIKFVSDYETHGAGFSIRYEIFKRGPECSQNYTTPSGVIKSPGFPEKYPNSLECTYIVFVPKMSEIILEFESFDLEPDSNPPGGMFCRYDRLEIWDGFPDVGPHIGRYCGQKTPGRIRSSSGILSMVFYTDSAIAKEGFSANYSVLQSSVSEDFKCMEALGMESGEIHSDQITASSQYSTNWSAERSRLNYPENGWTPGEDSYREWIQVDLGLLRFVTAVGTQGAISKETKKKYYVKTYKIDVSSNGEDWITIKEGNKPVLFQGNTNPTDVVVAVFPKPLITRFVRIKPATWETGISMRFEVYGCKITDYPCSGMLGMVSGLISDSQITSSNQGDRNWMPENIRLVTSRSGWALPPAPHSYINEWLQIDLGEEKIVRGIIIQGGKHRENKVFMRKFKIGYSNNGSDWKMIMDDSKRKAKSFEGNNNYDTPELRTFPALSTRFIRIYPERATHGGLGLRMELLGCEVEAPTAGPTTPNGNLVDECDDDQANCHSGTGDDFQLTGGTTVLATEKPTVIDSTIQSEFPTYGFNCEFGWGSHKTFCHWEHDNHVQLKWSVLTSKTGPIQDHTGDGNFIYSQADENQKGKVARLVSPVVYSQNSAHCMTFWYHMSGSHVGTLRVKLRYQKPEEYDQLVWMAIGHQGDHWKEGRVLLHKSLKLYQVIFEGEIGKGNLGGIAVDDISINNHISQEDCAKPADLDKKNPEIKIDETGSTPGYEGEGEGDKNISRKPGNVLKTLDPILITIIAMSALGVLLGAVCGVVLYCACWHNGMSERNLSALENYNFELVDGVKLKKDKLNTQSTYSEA
The term inhibition denotes the relative decrease from the control value, in per cent. As to `COC(=O)C1CCN(C(=O)c2ccc3oc(Cc4ccc(Cl)cc4)nc3c2)CC1`, the inhibition is 8.2%. Take `COc1cc(C2C(C(=O)c3sc(C)nc3C)=C(O)C(=O)N2CCN(C)C)cc(OC)c1OC` (stereo not given): the inhibition was 0.6%. Take `CCOC(=O)c1cnn(Cc2ccccc2Cl)c1N`: the inhibition is -3.4%. Take `CCN(CCCCOC(=O)c1ccc(OC)c(OC)c1)C(C)Cc1ccc(OC)cc1` (stereo not given): the inhibition was -0.7%. As for `COc1ccc(OC)c(S(=O)(=O)Nc2ccccc2F)c1`, the figure is -3.6%; as for `CC1OC2C(OC1C)N(S(C)(=O)=O)CCN2S(C)(=O)=O` (stereo not given), -3.5%.

`CCN(CC(=O)Nc1ccc(OC)cc1)C(=O)c1ccc(=O)n(Cc2ccccc2)n1`: the inhibition was 4.7%. For the molecule `COCC1CCCN(C(=O)c2ccc3oc(C(C)C)nc3c2)C1` (stereo not given), the inhibition is -5.1%. As for `Cc1nc2c(-c3ccc(F)cc3)c(C)nn2c(C)c1CCC(=O)N1CCN(c2ccccn2)CC1`, the figure is -14.2%. As to `c1ccc(CCC2=NCCn3cccc32)cc1`, the inhibition is -28.1% and -1.3%. Turning to `CCOc1ccc(NC(=O)COc2ccc(C(=O)NC3CCCc4ccccc43)cc2OC)cc1` (stereo not given), the inhibition is -6.4%. On to `COc1ccc(Nc2nc(-c3cccnc3)nc3ccccc23)cn1`, for which the inhibition is 55.4% (active).

Consider `CC1CCCCC12NC(=O)N(CC(=O)Nc1ccc(S(=O)(=O)Nc3ncccn3)cc1)C2=O` (stereo not given), for which the inhibition is -8.9%. As for `CC1(C)CC(=O)CC2(C1)NCC(c1ccccc1Cl)c1c2[nH]c2ccccc12` (stereo not given), the figure is -3.3%; as for `CC[C@]12c3[nH]c4ccc(Cl)cc4c3CCN1C(=O)[C@@H](CC(=O)NCCCOC)C[C@@H]2C(=O)N1CCN(C(=O)c2ccco2)CC1`, 0.7%. Regarding `CC(=O)OCc1cc(=O)n(C)c(=O)n1C`, the inhibition was 14.5%. On to `CC(C)Sc1nc(N)nc2c1ncn2C1OC(CO)C(O)C1O` (stereo not given), for which the inhibition was -1.6%.

Turning to `CCOC(=O)N1CCN(C(c2ccnc3ccccc23)c2nnnn2-c2c(C)cccc2C)CC1` (stereo not given), the inhibition is -13.7%. On to `CCN(CC)N=Nc1cccc(NC(C)=O)c1`, for which the inhibition is 1.7%.

Turning to `COc1cccc(CNC(=O)CN(C)S(=O)(=O)c2ccc3c(c2)c(=O)n(C)c(=O)n3C)c1`, the inhibition is -1.6%. On to `NC(=O)CSc1nnc(-c2cccc(S(=O)(=O)N3CCOCC3)c2)o1`, for which the inhibition was -9.5%.

On to `O=C1OC(Cc2ccccc2)C(c2ccccc2)C1=O` (stereo not given), for which the inhibition was 24.2% (active). The same measure for `CC(C)C(C(=O)NCc1ccco1)N(CC1CCCO1)C(=O)CNS(=O)(=O)c1ccc(F)cc1` (stereo not given): 15.8%.

On to `O=C(NCc1ccc2c(c1)OCO2)C1CCCN(S(=O)(=O)c2cccs2)C1` (stereo not given), for which the inhibition was -10.1%.

`CN1CCN(c2cc3c(cc2F)c(=O)c(C(=O)O)cn3CCF)CC1`: the inhibition was 11.3%.

Regarding `Cc1cccc(C)c1NC(=O)C1(N(C(=O)c2ccccn2)c2ccc(O)cc2)CCCCC1`, the inhibition is -2.4%. `O=C(Nc1cccc(OCC(=O)N2CCOCC2)c1)C1CCCCC1`: the inhibition is 21.3% (active). Take `CCc1nc2c(OCc3ccc(C(=O)OC)cc3)cccn2c1N(C)C(=O)C(C)C`: the inhibition is 13.8%. Take `COc1nc(OC)nc(N(C)CCO)n1`: the inhibition was 14.8%. `CC(OC(=O)c1cccnc1Cl)C(=O)NC1CCCCC1` (stereo not given): the inhibition was 0.1%.

In the case of `O=C(CCNC(=O)c1ccccc1Cl)NN=Cc1ccco1`, the inhibition is 10.2%. As for `CC(CC(=O)C1C(C)C=CCC1(C)C)NNC(N)=O` (stereo not given), the figure is 12.3%; as for `CCN=C1S/C(=C\c2cc(Br)ccc2OCC(=O)OCC)C(=O)N1CC`, -10.1%; as for `COc1ccc2c(c1)C(NS(=O)(=O)OCC(Cl)(Cl)Cl)CCC2` (stereo not given), 20.7% (active). The same measure for `Cc1nc(S(=O)(=O)c2ccc(Br)cc2)nc2c1CCC2`: 0.1%; for `Cc1cc(C)c(CN2CCN(C(=O)Cn3ccc(NC(=O)OCc4ccccc4)nc3=O)CC2)c(C)c1`: 3.3%; for `O=C(OCc1ccc([N+](=O)[O-])cc1)c1ccccn1`: 28.2% (active).

Consider `O=C(O)C(c1cccs1)C1(O)CCCCC1` (stereo not given), for which the inhibition was 27.7% (active). For the molecule `CCN(CC)S(=O)(=O)c1ccc(C(=O)N2CCN(C3=NS(=O)(=O)c4ccccc43)CC2)cc1`, the inhibition is -0.8%.

With `Cc1cc(=O)oc2c(C)c(OC(C)C(=O)NC3CCN(Cc4ccccc4)CC3)ccc12` (stereo not given), the inhibition was 12.6%.

Consider `Cc1ccc(-n2c(C)cc(/C=N\NC(=O)CC(=O)NC(C)C)c2C)cc1`, for which the inhibition was 32.4% (active). As for `Cc1ccc(S(=O)(=O)N2CCC(=O)N([C@H](COCc3ccccc3)Cc3ccccc3)CC2)cc1`, the inhibition was -15.7%. Consider `COc1ccc(CN(C)C(=O)Cc2c[nH]c3ccccc23)c(OC)c1OC`, for which the inhibition is -1.4%. In the case of `O=P(c1cccs1)(c1cccs1)c1cccs1`, the inhibition was 6.4%. As to `CCCNC(=O)COc1coc(CN2CCN(Cc3ccccc3)CC2)cc1=O`, the inhibition was 22.7% (active). Take `Cc1noc(C)c1CSc1nc2cc(S(=O)(=O)N3CCOCC3)ccc2o1`: the inhibition was 21.4% (active). The same measure for `COc1cc(/C=C/C2=CC(C)(C)NC(=S)N2)cc(OC)c1OC`: 3.9%; for `Nn1c(SCC(=O)NC(=O)NC2CCCC2)nnc1-c1ccccc1F`: -0.3%. For `O=C(O)C1CCN(c2ccc([N+](=O)[O-])cc2[N+](=O)[O-])CC1`, the inhibition was 27.4% (active).

As for `O=C(Cn1ncc2c3ccccc3n(Cc3ccccc3)c2c1=O)NCCCN1CCOCC1`, the inhibition was 8.8%. Turning to `CCc1cc2c(=O)c(-c3ccon3)c(N)oc2cc1OC`, the inhibition is 36.1% (active). Regarding `CCNC(=O)COC(=O)/C=C/c1c(C)nn(Cc2cccc(OC)c2)c1Cl`, the inhibition was -6.8%. With `C=CCN1CCN(c2ccncc2S(=O)(=O)N2CCN(C)CC2)CC1`, the inhibition was 1.6%.

`CCOC(=O)N1CCN(CC(=O)n2c(C)c(C)c3ccccc32)CC1`: the inhibition was 4.2%.

On to `CCCc1ccc(OCc2ccc(C(=O)N/N=C/c3cccc([N+](=O)[O-])c3)o2)c(OC)c1`, for which the inhibition is -4.8%. Consider `Cc1ccc(S(=O)(=O)NNC(=O)Nc2cccc3ccccc23)cc1`, for which the inhibition was 1.8%. Consider `Nc1cccc(-c2cncc(N3CCN(Cc4ccccn4)CC3)n2)c1`, for which the inhibition was 1.6%. As for `COc1cc2c(C(=O)O)c(C)n(C)c2c2ccccc12`, the figure is -42.6%; as for `COc1ccc(-c2nonc2NC(=O)c2oc3ccc(F)cc3c2C)cc1OC`, 30.3% (active). As for `COc1cc(OC)c2c(-c3cccc(-c4cccc(N)c4)c3)cc(=O)oc2c1`, the figure is -8.2%.
